Test results taken from the supplement of paper PMC3334620.
Whole data set: some 33,000 sequences, median “E-score (-0.5 to 0.5)” near -0.035, cut for the highest 2% near 0.34. The sample as a whole holds a higher share of the highest values than the screen did.

molecular target: T1, Mot3 (UniProt P54785); experiment: PBM E-score (8-mer binding enrichment) (E-score (-0.5 to 0.5)); higher = stronger / more preferred TF binding; settings: protein concentration: 200 nM; construct: GST-full length
T1 sequence: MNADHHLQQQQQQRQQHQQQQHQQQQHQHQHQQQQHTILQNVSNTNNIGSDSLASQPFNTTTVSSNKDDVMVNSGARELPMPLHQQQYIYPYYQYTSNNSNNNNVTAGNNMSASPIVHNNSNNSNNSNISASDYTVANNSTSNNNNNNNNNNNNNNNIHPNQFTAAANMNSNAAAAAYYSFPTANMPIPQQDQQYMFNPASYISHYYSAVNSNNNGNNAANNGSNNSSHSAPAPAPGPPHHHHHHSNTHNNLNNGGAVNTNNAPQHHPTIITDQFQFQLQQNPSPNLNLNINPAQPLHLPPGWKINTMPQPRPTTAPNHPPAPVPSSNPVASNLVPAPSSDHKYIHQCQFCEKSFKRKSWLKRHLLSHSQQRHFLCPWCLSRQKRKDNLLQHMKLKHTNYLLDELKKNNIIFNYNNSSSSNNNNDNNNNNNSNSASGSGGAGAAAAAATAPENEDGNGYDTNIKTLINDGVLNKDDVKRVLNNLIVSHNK
Description: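 Universal 'all 10-mer' protein binding microarrays (Agilent AMADID 015681) probed with GST-tagged S. cerevisiae TFs (full-length or DBD) made by in vitro transcription/translation (PURExpress), about 100-200 nM. Bound TF was detected with fluorescent anti-GST. Each ungapped 8-mer (which stands for itself and its reverse complement) is scored by the PBM enrichment score (E-score), a modified Wilcoxon-Mann-Whitney statistic from -0.5 to +0.5, computed with the Universal PBM Analysis Suite. Scale: above 0.35 generally sequence-specific binding.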

Sequence	PBM E-score
AGGTTTGG	-0.141
GATGTAAA	0.35
GCAAGGAA	0.211
AGTACCTA	0.342
AACATGTT	0.387
AAGCACCG	-0.206
ACATGTTA	0.397
ACGTGTCA	0.342
GCCCGGTA	-0.0651
CATAGAAC	-0.0217
TGCCTACA	0.487
CTGTAAAA	0.302
ATAGGCAC	0.491
CCCCATAC	0.00082
ATAGGCAT	0.412
GGAGGCGA	-0.194
ATGAGGCA	0.364
CCGCGTAA	0.336
ATGAACGG	0.0117
CGACCCTA	-0.148
CACGTTGC	0.158
AACGGCGG	-0.117
CTTACACA	0.3
GATTACAC	0.419
ATGCAAAT	0.146
AGGCACCA	0.492

Sequence	PBM E-score
CGCCTTGA	-0.0273
AACTCTCT	-0.19
TACAGGGA	0.0536
ACTCCAGG	0.0384
CCGTAATA	0.121
CACACTCC	-0.178
GGCACGGA	0.397
CAAGTAGG	0.105
AAGGCTGC	-0.00639
CCGGTACA	0.0242
AAGGGGGC	-0.138
ACCATGTC	0.223
CTTAGGCA	0.444
GAGAAGTA	-0.0782
CTTGCCGC	-0.231
AAGGGCAA	0.127
AGAAAAGC	-0.171
CTCGAGCA	-0.0333
GGGAACCA	-0.175
GTTCCTTA	0.428
ACACGTGG	0.236
CCGTGTTA	0.376
CCTGCAAC	0.144
CTAGGCGC	0.041
CGGAACTA	-0.265
GGTTAAAA	0.194

Sequence	PBM E-score
ACATGAAG	0.344
GTGTTAAA	0.384
CCTACCTA	0.156
TCAGGAGA	-0.0813
CCTAGGCC	-0.0992
AGCCTCAA	-0.265
CAAATGTA	0.272
GACACTAA	-0.106
ACTATTAC	0.25
CATTTACG	0.201
ATCCATCA	-0.0789
GTCGTGCA	0.0491
CTGTAACA	0.182
CCACTACG	-0.0192
ATACACGG	0.375
GAAGGCCC	0.122
CTAGGTAC	0.26
GGCCGAGA	-0.209
ATTACGCA	0.354
AAACGTGG	-0.0479
GTGTGCAA	0.128
ACACAACA	0.307
GTAGGCAA	0.49
CCTAGGCA	0.459
AGTCCCAT	-0.115
CAGGGATG	0.034

Sequence	PBM E-score
ATTACGGG	-0.00149
TACTGAGA	-0.0385
CGTTTGAG	-0.0011
GACAGGCA	0.483
TATGTAGA	0.333
AATAGGTC	0.0378
CCACGGTC	-0.385
AGCGTAAA	0.12
ATACACAA	0.324
AACAGGCA	0.484
AGGCCTCC	-0.166
ATGCCTTC	0.36
CAGCACTA	-0.113
CTGCCTCA	-0.15
AGAGCACC	-0.233
GAAGTACC	0.00084
AAAGTGGG	-0.0287
AGTGCCGC	-0.373
GAAAAGCC	-0.338
ACAGGCGT	0.172
TGATGTAA	0.281
ACATGATC	0.385
GGCGCCCC	-0.0368
GTATGTTA	0.354
ATTTTTAA	0.156
CAAATCAG	-0.048

Sequence	PBM E-score
CTGCTGCA	-0.0263
AAAGGAAC	0.456
AGACTGTA	-0.109
AAAGCACT	-0.216
AATTTACC	0.153
AAATATAC	0.0863
ACAGCCCA	-0.0365
GGAGGCCC	-0.266
CGCTGAAA	0.0848
GCAAGGCA	0.469
CCGTGTCA	0.277
CCTATTAA	0.273
ACACGGGA	0.29
AGTGCCAC	-0.35
GTGTAGAA	0.364
CCCTGGCC	-0.264
GAAGGCCA	-0.0342
GGGCACAC	0.178
GTCCAACA	0.153
ATTGGAGA	-0.179
CATCAACG	0.00915
TCCGGAGA	-0.297
CACTCTAG	-0.145
CGCAGGAC	-0.0456
AAATGCGG	-0.0946
CGTGCTAG	-0.0215

Sequence	PBM E-score
CAACATGC	0.345
ACCTGACA	0.105
ATGCTGCC	-0.0402
CTACTGTC	-0.103
ATGCCTAG	0.199
GCGCCTTA	0.31
ACGTATCC	-0.129
TAATTACA	0.372
ACAAATCT	0.103
GGGGGCAC	-0.156
GAAGGTAA	0.397
AATTTTAG	0.004
ATACCCAT	0.142
CCGGTGCG	-0.0852
CTGAGCCC	-0.191
AGTTGGAC	0.0582
CGCAGGCG	0.17
CGTGCCGC	-0.111
GTGGTCTA	-0.279
AAAAGGAG	0.0569
AAGAACCT	0.191
CGGCACGA	0.00099
ATGAAGTA	-0.0752
AAAGCCGG	-0.133
CCCAGTGA	-0.203
CTTTTACC	0.141

Sequence	PBM E-score
CGCTCAGA	0.0235
AAACTGCA	-0.0533
GCGCTCGA	-0.00313
CTGCCTAC	0.264
CGACATAA	0.0835
GCATAGGC	0.166
ACAATGGT	-0.058
TCTAGGCA	0.458
ATTTTTAC	0.34
ACGCACGG	0.0438
AAACGCTA	-0.0463
TAAGGAGA	-0.0944
GGAGATAC	-0.137
ACTCTACA	0.174
CGCATGTA	0.356
CTCGCCAA	-0.0783
AGCGACTC	-0.134
CTACATGC	0.355
TACTGAAA	0.037
GCCTGTAC	0.338
